A selection: hits, their analogues and other compounds. The true share with any hit is near 21%.
HCMV antiviral = human cytomegalovirus inhibition | HFF cells, HCMV-luciferase reporter, 72 h; hits give low values | activity change, negative = inhibition, % at 57.5 µM | 410,000 tested, 4.5% active | AID 1259415; in the data active = activity change below about -60%; inconclusive = no clear call, values can overlap the other calls; inactive = above about -39%
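Screen run at 2 compound doses on HFFs infected with reporter HCMV, MOI 1 PFU/cell. Luciferase activity from cell lysates at 72 h post infection gave inhibition relative to buffer-only and Salinomycin wells.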
Pf growth 96h = inhibits malaria parasite growth, 96 h; P. falciparum luciferase reporter growth, 96 h; Potency, µM (doses to about 28.7 µM), hits mostly inhibitors; 320,000 tested, 6.9% active; AID 504834
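Two parasite generations (96 h, 37 C, 5% CO2) of compound exposure in infected erythrocytes (0.05% parasitemia, 2% hematocrit). Luciferase-reporter P. falciparum; decreased luminescence indicates inhibited growth, aimed at apicoplast-acting delayed death.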
HCV inhibitor = inhibitors of hepatitis C virus infection. Huh7.5.1 HCVcc-Cre infection, luciferase reporter, 44 h. AID 651820. Potency, µM (doses to about 41.8 µM), hits mostly inhibitors. 340,000 tested, 3.4% active
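Infectious HCVcc-Cre (~0.5 moi) was added to cells just after compound, with cells seeded 4 h earlier at 1,000 per well. Luciferase activity after 44 h culture reported infection; substrate was incubated 15 min at room temperature before reading.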
Cycloheximide cs = counter-screen for Shiga toxin inhibitors: cycloheximide protein synthesis inhibition | cell reporter, cycloheximide protein synthesis inhibition counterscreen | max response, % | 300,000 tested, 12% active; in the data active = max response mostly above about 13%, no sharp cut-off; inactive = mostly below about 14%; note: read at 38.3 µM for the half of the compounds with a filed dose
Shiga toxin inh = blocks Shiga toxin action in Vero cells. 290,000 tested, 9.2% active. Vero cells, Shiga toxin protein synthesis inhibition reporter. AID 2315. inhibition, % at 38.7 µM; in the data active = inhibition mostly above about 28%, no sharp cut-off; inactive = mostly below about 43%
Pf growth 48h = inhibits P. falciparum growth in the first generation, 48 h | P. falciparum luciferase growth in erythrocytes, 48 h | Potency, µM (top dose mostly 28.7 µM), actives largely listed as inhibitors | 310,000 tested, 5.9% active | AID 504832
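Erythrocytes infected with P. falciparum carrying an integrated firefly luciferase reporter (2% hematocrit, 0.1% parasitemia final) were exposed to compounds in RPMI 1640 with 0.5% Albumax at 37 C, 5% CO2. Growth inhibition was scored as reduced luminescence.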
Hits are given with their value; i = inactive; ? = inconclusive; nt = no result shown. Unless noted, calls come from the whole dose curve; as a rule, active = well fitted inhibition curve with a large enough effect; inconclusive = small, poorly fitted or top-dose-only effect, or another doubt; inactive = no such curve, though single readings can be large or run the other way.

SMILES	HCMV antiviral	Pf growth 96h	HCV inhibitor	Cycloheximide cs	Shiga toxin inh	Pf growth 48h
COc1ccc(-c2cc(-c3ccccc3)nc3c2COc2ccc(F)cc2-3)cc1	i	nt	nt	nt	nt	nt
O=C(Nc1cc(S(=O)(=O)N2CCOCC2)ccc1N1CCOCC1)c1cccc(S(=O)(=O)N2CCCCC2)c1	i	?	i	i	i	?
COc1ccccc1COc1ccc2c(C)c(CC(=O)O)c(=O)oc2c1C	i	6.6µM	i	i	i	i
Cc1cccc(S(=O)(=O)NC(=O)C2(C)CCN2C(=O)c2ccccc2CCc2ccccc2)c1 (stereo not given)	i	nt	nt	nt	nt	nt
CCOC(=O)c1ccc[n+](CC(=O)c2ccc(OC)cc2)c1	i	i	i	i	i	i
CCN(CC)S(=O)(=O)c1ccc(S(=O)(=O)NCc2cccs2)cc1	i	8.28µM	i	i	i	i
C/C(=N\NC(=O)C(O)c1ccccc1)c1ccc(Cl)cc1 (stereo not given)	i	4.1µM	i	i	i	i
COc1ccc(C(=O)Nc2cnn(Cc3c(F)cccc3Cl)c2)cc1OC	i	?	13µM	12	i	?
CC(=O)N(CCC(c1ccccc1)c1ccco1)Cc1cccs1 (stereo not given)	i	i	i	i	i	i
CCOc1cc2[nH]c(=S)n(CCCOC)c(=O)c2cc1OCC	i	6.6µM	?	i	i	i
COc1ccc(S(=O)(=O)N2c3ccc(F)cc3CCC2C)cc1 (stereo not given)	-78	nt	i	nt	nt	nt
O=c1c2c3c(sc2ncn1Cc1ccc(F)cc1)CCC3	i	?	?	i	i	nt
Cn1c(SCC(=O)c2ccccc2)nnc1C1COc2ccccc2O1 (stereo not given)	i	i	i	42	i	i
Cc1cc2cc3c(cc2nc1SCC(=O)O)OCCO3	i	?	i	i	i	i
CCc1ncc(CN2CCCC(C(=O)Nc3cccc(-c4ccc(F)cc4)c3)C2)cn1 (stereo not given)	i	?	i	i	i	?
COc1cccc(C(=O)Nc2ccc(NC(=O)c3ccco3)c(Cl)c2)c1	nt	?	?	30	64	i
CC(=O)Nc1sc(NC(=O)c2ccc(Cl)cc2)nc1-c1cccs1	i	i	?	i	i	i
O=C(OCc1ccc([N+](=O)[O-])cc1Cl)c1cnccn1	i	?	i	i	i	i
CCN(CC(=O)Nc1ccc(NC(C)=O)cc1)C(=O)/C=C/c1ccco1	i	i	i	nt	nt	i
Cc1cc(NC(=O)CSc2nc(-c3cccs3)cc(C(F)(F)F)n2)no1	?	1.85µM	?	i	i	?
CC(=O)Nc1ccc(NC(=O)C(C)OC(=O)CCSc2ccccc2Cl)cc1 (stereo not given)	i	nt	i	nt	nt	nt
COc1ccc(/C=C(\NC(=O)c2ccc(C)cc2)C(=O)NCCCn2ccnc2)cc1	i	i	i	i	i	i
CCN(CC)S(=O)(=O)c1cc(C(=O)Nc2cc(S(=O)(=O)N3CCOCC3)ccc2N2CCN(C)CC2)ccc1C	i	nt	?	nt	nt	nt
CCc1ccc(/C=C2\SC(=S)N(CCCC(=O)Nc3ccc(C(=O)O)cc3)C2=O)cc1	-92.5	?	i	i	i	?
COc1ccc(CNc2nn3c(-c4cccc(C(=O)N(C)C)c4)cnc3s2)cc1	-66.4	nt	nt	nt	nt	nt
SMILES	HCMV antiviral	Pf growth 96h	HCV inhibitor	Cycloheximide cs	Shiga toxin inh	Pf growth 48h
COc1ccc2c(c1)C(c1ccccc1)NC(=O)C2 (stereo not given)	i	i	i	nt	nt	i
O=C(NCc1cccnc1)c1nc(-c2ccccc2)n(-c2ccccc2)n1	i	3.3µM	i	i	i	i
CCCCCOC(=O)c1ccc(NC(=O)c2ccco2)cc1	i	i	i	36	68	1.3µM
N#Cc1ccc(OCC(=O)Nc2ccc(N3CCCC3)cc2)cc1	i	i	?	nt	nt	i
Cc1cc(C)c(S(=O)(=O)NCc2ccncc2)c(C)c1	-83.7	i	?	i	i	nt
COc1cc(C(CCN2CCCCC2)c2c(OC)cc(OC)c3c(-c4ccccc4)cc(=O)oc23)cc(OC)c1OC (stereo not given)	i	5.86µM	i	i	i	10.4µM
COc1ccc(-c2nc3sc(CCNC(=O)C(=O)Nc4cc(C)cc(C)c4)c(C)n3n2)cc1	i	nt	nt	nt	nt	nt
CC(NC(=O)c1ccc(C(=O)c2ccccc2)cc1)c1ccc(S(N)(=O)=O)cc1 (stereo not given)	i	i	?	nt	nt	i
O=C1NC(=O)C2(Cc3ccccc3N3CCCC32)C(=O)N1Cc1ccccc1 (stereo not given)	i	i	i	i	i	?

Screening data from PubChem BioAssay.
